Activity calls are given as the source filed them. The calls were made as follows: active = hit-call score of the fitted dose curve at least 0.9, where 1 is the maximum; inactive = score below 0.9.

The experiment in a line: ATG_AP_2_CIS: Attagene CIS-FACTORIAL HepG2 Assay for human Activator Protein 2 (AP-2) (AID 2282932). Particulars: HepG2 AP-2 cis-reporter, Attagene transcription factor profiling; actives raise or lower the signal. As to the method:
ATG_CIS is a cell-based, multiplexed-readout assay that uses HepG2, a human liver cell line, with measurements taken at 24 hours after chemical dosing in a 24-well plate.ATG_AP_2_CIS is one of 52 assay component(s) measured or calculated from the ATG_CIS assay. It is designed to make measurements of mRNA induction, a form of inducible reporter, as detected with fluorescence intensity signals by Reverse transcription polymerase chain reaction (RT-PCR) and Capillary electrophoresis technology.Data from the assay component ATG_AP_2_CIS was analyzed into 1 assay endpoint. This assay endpoint, ATG_AP_2_CIS, was analyzed with bidirectional fitting relative to DMSO as the negative control and baseline of activity. Using a type of inducible reporter, measures of mRNA for gain or loss-of-signal activity can be used to understand the reporter gene at the transcription factor-level as they relate to the gene TFAP2A and TFAP2B and TFAP2D. Furthermore, this assay endpoint can be referred to as a primary readout, because this assay has produced multiple assay endpoints where this one serves a reporter gene function. To generalize the intended target to other relatable targets, this assay endpoint is annotated to the dna binding intended target family, where the subfamily is basic helix-turn-helix leucine zipper.
Human liver HepG2 cells are transiently transfected with multiple reporter transcription units (MRTUs) in 6-well plates using FuGene 6 reagent (Roche; 3 ml FuGene/1 mg DNA). The MRTU constructs are regulated by a cis-regulating element (promoter). […] A major difference between the CIS and TRANS system is that in CIS activities of endogenous TFs are measured, whereas the TRANS assay evaluates changes in activities of exogenous, chimeric NR-Gal4 proteins. […] At the end of 24 hour incubation, total RNA was isolated using TriZol reagent (Invitrogen). The isolated RNA is then reverse-transcribed using oligo(dT) primer and Mo-MLV reverse transcriptase (Invitrogen) with DNAse I (Ambion) treatment for 30 min. The one-tenth of the produced cDNA was amplified by PCR using Taq DNA polymerase (Invitrogen) and two reporter sequence-specific primers. The PCR products were fluorescently labeled by primer extension with 6-arboxyfluorescein (6-FAM) 5'-labeled reporter sequence-specific primer (2 min at 95 C, 20 s at 68 C and 10 min at 72 C) and these products were digested with 5U of HpaI (New England Biolabs) for 2h at 37 C. The fragments were purified using Qiaquick PCR columns (Qiagen), analyzed on an ABI 3130xL genetic analyzer (Applied Biosystems) with peak positions identified by using a set of X-rhodamine (ROX)-labeled MapMarker1000 molecular weight standards (BioVentures). The raw capillary electrophoresis data was processed using Attagraph software (Attagene).
Consider `C[C@]12CCC(=O)C=C1CC[C@@H]1[C@@H]2C(=O)C[C@@]2(C)[C@H]1CC[C@]2(O)C(=O)CO`, for which the compound was classed as inactive.

Regarding `CC(=O)OCc1ccco1`, the result was inactive.

In the case of `CO[Si](CCC1CCC2OC2C1)(OC)OC` (stereo not given), the compound was classed as inactive.

As for `C=C(C)CCO`, the outcome was inactive.

As to `CCC(C)C=O` (stereo not given), the result was inactive.

Take `COC=O`: the call was inactive.

Consider `c1ccc(-c2ccccn2)nc1`, for which the compound was classed as inactive.

On to `C[C@]12C=CC(=O)C=C1CC[C@@H]1[C@@H]2[C@@H](O)C[C@@]2(C)[C@H]1CC[C@]2(O)C(=O)CO`, for which the compound was classed as inactive.

As to `CC1=CC[C@H]2C[C@@H]1C2(C)C`, the result was inactive.

On to `CCOC(=O)CC`, for which the result was inactive.

`COc1ccc(-c2coc3cc(O)ccc3c2=O)cc1`: the compound was called inactive.

In the case of `CC(C)=CCC/C(C)=C\C#N`, the outcome was inactive.

Take `CC(=O)CC(N)=O`: the outcome was inactive.

As to `CC=CCO`, the outcome was inactive.

As for `C=CC(=O)OCCOC(=O)C=C`, the half-maximal activity concentration (AC50) (usually the midpoint of the concentration-response curve, whichever way the signal moves) is 27.2 µM (active).

With `CC(C)=CC1CC(C)CCO1` (stereo not given), the compound was classed as inactive.

Consider `COC(=O)c1ccccc1OC`, for which the result was inactive.

For `Cc1c(C)c([N+](=O)[O-])c(C(C)(C)C)c([N+](=O)[O-])c1C`, the call was inactive.

With `CC(=O)Nc1nnc(S(N)(=O)=O)s1`, the result was inactive.

For the compound `CC(=O)c1ccc[nH]1`, the call was inactive.

In the case of `CCCCCCCCCCCCCCCC[n+]1ccccc1`, the AC50 is 21 µM (active).

Consider `C=C1C2CCC(C2)C1(C)C` (stereo not given), for which the result was inactive.

Take `O=c1[nH]nc(-c2ccc([N+](=O)[O-])o2)o1`: the call was inactive.

With `Cc1ccc(N)c([N+](=O)[O-])c1`, the result was inactive.

Turning to `Cc1cnc(NC(=O)C2=C(O)c3ccccc3S(=O)(=O)N2C)s1`, the compound was classed as inactive.

On to `CC1OC1C1CCC2(C)OC2C1` (stereo not given), for which the result was inactive.

For the compound `C=CC(C)(CCC=C(C)C)OC(=O)C(C)C` (stereo not given), the compound was classed as inactive.

For the compound `C/C=C\C/C=C/CCCCCCCCOC(C)=O`, the compound was classed as inactive.

`CCCCCCCCCCC=CC#N`: the outcome was inactive.

For the compound `NC(=O)OCC(COC(N)=O)c1ccccc1`, the compound was classed as inactive.

Take `CC(C)CC(O)Cc1ccccc1` (stereo not given): the compound was called inactive.

Regarding `Nc1ccc(N)c(Cl)c1`, the result was inactive.

Regarding `Cc1ccc(C2OC[C@@H]3OC(c4ccc(C)cc4)O[C@H]([C@H](O)CO)[C@@H]3O2)cc1` (stereo not given in full), the outcome was inactive.

With `CCCCCCCCC(=O)OCC`, the call was inactive.

In the case of `O=C(Nc1ccccc1SSc1ccccc1NC(=O)c1ccccc1)c1ccccc1`, the call was inactive.

Consider `COC(=O)c1c(C)cc(O)c(C)c1O`, for which the call was inactive.

As to `CC(C)(C)C(=O)CCc1ccc(Cl)cc1`, the result was inactive.

As for `O=Nc1ccc(O)cc1`, the call was inactive.

Regarding `NC(CO)(CO)CO`, the compound was called inactive.

Consider `C=C(C)C(=O)OCCO`, for which the call was inactive.

These data come from PubChem BioAssay (EPA / NIEHS).
